Records with an inconclusive call do not appear. Active and inactive are the calls of the source. The call rests on the fitted dose curve; in most records, active means well fitted inhibition curve with a large enough effect; inconclusive means small, poorly fitted or top-dose-only effect; inactive means flat fitted curve, though single readings scatter.
Key:
Test in all cases: qHTS profiling for inhibitors of Plasmodium falciparum proliferation (AID 504749); further: nearly all actives have a fitted effect of over 60% in size
Settings in all cases: P. falciparum in erythrocytes, SYBR Green DNA, 72 h; series mostly up to 28.7 µM
[1] = system: CP286
Summary of the method: (§1)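 Quantitative HTS: compounds pinned into medium, infected erythrocytes added (0.3% parasitemia, 2.5% hematocrit), 72 h culture at 37 C under 5% CO2. Saponin/Triton lysis with SYBR Green I, overnight RT, then fluorescence read.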

[2] = system: CP291
Summary of the method: as §1

[3] = system: CP297
Summary of the method: as §1

[4] = system: CP305
Summary of the method: as §1

[5] = system: CP315
Summary of the method: as §1

[6] = system: CP325
Summary of the method: as §1

[7] = system: CP329
Summary of the method: as §1

[8] = system: CP335
Summary of the method: as §1

[9] = system: DFO2036
Summary of the method: as §1

[10] = system: DIV17
Summary of the method: as §1

[11] = system: DIV30
Summary of the method: as §1

[12] = system: Dd2
Summary of the method: as §1

[13] = system: ECU
Summary of the method: as §1

[14] = system: FAB9
Summary of the method: as §1

[15] = system: GB4
Summary of the method: as §1

[16] = system: HB3
Summary of the method: as §1

[17] = system: ICS
Summary of the method: as §1

[18] = system: JCK
Summary of the method: as §1

[19] = system: N140
Summary of the method: as §1

[20] = system: DIV14
Summary of the method: as §1
Potency means the concentration at half of the fitted maximal effect.

Structure (SMILES)	Potency [1]	Potency [2]	Potency [3]	Potency [4]	Potency [5]	Potency [6]	Potency [7]	Potency [8]	Potency [9]	Potency [10]	Potency [11]	Potency [12]	Potency [13]	Potency [14]	Potency [15]	Potency [16]	Potency [17]	Potency [18]	Potency [19]	Potency [20]
O=S(=O)(O)c1ccc2nc(-c3ccccc3)[nH]c2c1	inactive	inactive	inactive	inactive	inactive	inactive	inactive	inactive	inactive	inactive	inactive	inactive	inactive	inactive	inactive	inactive	inactive	inactive	inactive	–
CN1CCC(Nc2ncc3ncnc(Nc4ccc(F)c(Cl)c4)c3n2)CC1	11.2 µM (active)	15.1 µM (active)	–	–	inactive	–	–	9.53 µM (active)	–	8.49 µM (active)	–	7.94 µM (active)	12.6 µM (active)	–	13.5 µM (active)	–	6.31 µM (active)	7.94 µM (active)	10 µM (active)	10.7 µM (active)
CCCCCCCCCCCCCC[N+](C)(C)C	2.51 µM (active)	4.78 µM (active)	10.7 µM (active)	5.36 µM (active)	5.36 µM (active)	6.01 µM (active)	5.36 µM (active)	4.26 µM (active)	4.47 µM (active)	7.57 µM (active)	6.75 µM (active)	6.31 µM (active)	4.47 µM (active)	11.2 µM (active)	5.36 µM (active)	6.31 µM (active)	2.51 µM (active)	–	6.31 µM (active)	6.75 µM (active)
Nc1c2ccccc2nc2ccccc12	5.01 µM (active)	–	–	–	–	–	–	–	5.01 µM (active)	7.57 µM (active)	15.1 µM (active)	12.6 µM (active)	10 µM (active)	–	10.7 µM (active)	–	7.94 µM (active)	–	5.01 µM (active)	8.49 µM (active)
O=C(Nc1ccc(Cl)cc1)Nc1ccc(Cl)c(Cl)c1	2.24 µM (active)	4.78 µM (active)	7.57 µM (active)	4.78 µM (active)	inactive	4.26 µM (active)	8.49 µM (active)	3.38 µM (active)	2.82 µM (active)	0.953 µM (active)	1.69 µM (active)	–	3.55 µM (active)	5.01 µM (active)	2.39 µM (active)	11.2 µM (active)	0.631 µM (active)	10 µM (active)	2 µM (active)	1.35 µM (active)
Nc1ccc2cc3ccc(N)cc3nc2c1	3.55 µM (active)	–	–	–	–	–	–	6.01 µM (active)	–	12 µM (active)	–	–	–	8.91 µM (active)	13.5 µM (active)	–	2.82 µM (active)	–	–	6.01 µM (active)
O=[N+]([O-])c1ccc(O)c2ncccc12	–	–	–	–	–	–	–	–	–	–	–	12.6 µM (active)	–	–	15.1 µM (active)	–	12.6 µM (active)	–	–	–
CN1CCCN(C(c2ccccc2)c2ccc(Cl)cc2)CC1 (configuration not stated)	11.2 µM (active)	–	–	–	inactive	–	–	12 µM (active)	–	1.51 µM (active)	–	–	–	–	13.5 µM (active)	–	8.91 µM (active)	–	10 µM (active)	1.69 µM (active)
Nc1ncnc2nc[nH]c12	inactive	inactive	inactive	inactive	inactive	inactive	inactive	inactive	inactive	inactive	inactive	inactive	inactive	inactive	inactive	inactive	inactive	inactive	inactive	inactive
CCCCCCCCCCCCCCCC[N+](C)(C)Cc1ccccc1	2.82 µM (active)	15.1 µM (active)	13.5 µM (active)	–	–	9.53 µM (active)	10.7 µM (active)	12 µM (active)	2.82 µM (active)	8.49 µM (active)	15.1 µM (active)	–	3.16 µM (active)	10 µM (active)	5.36 µM (active)	–	2.82 µM (active)	–	14.1 µM (active)	8.49 µM (active)
CCCCCCCCCCCCCCCC[n+]1ccccc1	2.51 µM (active)	6.01 µM (active)	5.36 µM (active)	6.75 µM (active)	–	5.36 µM (active)	7.57 µM (active)	6.75 µM (active)	5.62 µM (active)	6.75 µM (active)	13.5 µM (active)	10 µM (active)	7.08 µM (active)	–	3.38 µM (active)	–	2.51 µM (active)	–	8.91 µM (active)	6.75 µM (active)
CC(NCCC(c1ccccc1)c1ccccc1)c1ccccc1 (configuration not stated)	3.98 µM (active)	13.5 µM (active)	–	13.5 µM (active)	–	15.1 µM (active)	–	4.78 µM (active)	–	6.01 µM (active)	8.49 µM (active)	8.91 µM (active)	7.94 µM (active)	–	15.1 µM (active)	10 µM (active)	2.24 µM (active)	–	11.2 µM (active)	5.36 µM (active)
